Reference: PubChem BioAssay
Calls of active or inactive are those of the source. Unless noted, how the calls were made is not given here.

Assays:
[1] = test system: Wnt5a (protein binding on small-molecule microarray); test: small molecules binding Wnt5a protein – biophysical, small-molecule microarray, 635/667 nm fluorescence, primary screen (AID 1142); settings: 635 nm fluorescence, higher = more signal;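 further: fluorescence read at 667 nm with signal to noise per printed feature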
[2] = ATP-based viability of Huh7 replicon cells – cell-based, CellTiter-Glo luminescence, basal, 48 h, cytotoxicity control for HCV replication inhibitor project, primary screen (AID 1143); settings: higher = more signal, called active from +8 up or from −8 down;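 further: Huh7 hepatoma cells carrying a hepatitis C replication reporter with no stimulus; test concentration not given here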
[3] = Pseudomonas biofilm growth suppression – PAO1 strain, BacTiter-Glo luminescence, LB-PBS, primary screen (AID 1144); settings: P. aeruginosa PAO1 biofilm, 12 h, higher = more signal
[4] = basal CRE-LacZ reporter activity in PC12 – cell-based, unstimulated, primary screen (AID 1145); settings: no forskolin, luminescence, 4.5 h, higher = more signal, called active from +8 up or from −8 down
[5] = forskolin-driven CRE-LacZ activity in PC12 – cell-based, CRE-LacZ reporter, forskolin-stimulated, primary screen (AID 1146); settings: luminescence, 4.5 h, higher = more signal, called active from +8 up or from −8 down;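 further: PC12 cells with 6xCRE LacZ reporter stimulated by forskolin 10 µM; beta-galactosidase reporter signal reflecting CREB driven transcription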
[6] = target: Streptavidin (Streptomyces avidinii) (UniProt P22629); test: compounds binding control protein streptavidin – biophysical, small-molecule microarray, 635/667 nm fluorescence, artefact control for SMM compound annotation, primary screen (AID 1147); settings: higher = more signal;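 further: signal reflects streptavidin binding to arrayed compounds as a control protein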
[7] = probe aInhba binding on compound microarray – biochemical, small-molecule microarray, 635/667 nm fluorescence, primary screen (AID 1148); settings: higher = more signal;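 further: score merges 667nm spot fluorescence with signal-to-noise for antibody binding to printed compounds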
[8] = target: Torsin-1A (Homo sapiens) (UniProt O14656); test: TOR1A wild-type binding on microarray – cell lysate, small-molecule microarray, lysate, 635/667 nm, primary screen (AID 1149); settings: COS7 hTOR1A-WT lysate, 635 nm fluorescence, higher = more signal
[9] = target: Torsin-1A (Homo sapiens) (UniProt O14656); test: torsin A mutant lysate binding on microarrays – cell lysate, small-molecule microarray, COS7 lysate, 635/667 nm fluorescence, primary screen (AID 1150); settings: COS7 hTOR1A mutant lysate, 635 nm fluorescence, higher = more signal;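 further: score pools 667 nm emission and signal to noise measuring lysate protein binding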
[10] = test system: Sonic hedgehog protein (Shh); test: Sonic hedgehog microarray binding compounds – biochemical, small-molecule microarray, 635/667 nm fluorescence, primary screen (AID 1151); settings: 635 nm fluorescence, higher = more signal;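 further: Shh protein binding to compounds spotted on small-molecule microarray slides; score combines spot fluorescence intensity with signal-to-noise across triplicate slides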

Torsin-1A (Homo sapiens), sequence (O14656 whole entry, looked up): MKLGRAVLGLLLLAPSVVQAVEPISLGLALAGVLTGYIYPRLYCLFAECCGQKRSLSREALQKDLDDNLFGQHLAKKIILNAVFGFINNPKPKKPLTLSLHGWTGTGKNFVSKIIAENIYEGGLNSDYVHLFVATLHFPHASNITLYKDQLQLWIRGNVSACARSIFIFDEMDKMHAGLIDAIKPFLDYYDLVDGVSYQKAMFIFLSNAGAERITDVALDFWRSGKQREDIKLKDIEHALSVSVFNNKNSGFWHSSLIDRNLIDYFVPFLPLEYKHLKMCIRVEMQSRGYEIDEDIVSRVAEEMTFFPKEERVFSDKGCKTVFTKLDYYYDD
Streptavidin (Streptomyces avidinii), sequence (P22629 whole entry, looked up): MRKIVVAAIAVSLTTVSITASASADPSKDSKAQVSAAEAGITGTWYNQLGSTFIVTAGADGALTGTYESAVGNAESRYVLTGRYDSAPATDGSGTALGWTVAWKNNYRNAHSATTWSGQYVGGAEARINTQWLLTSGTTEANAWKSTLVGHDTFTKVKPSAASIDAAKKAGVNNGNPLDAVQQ

Row | SMILES | composite z-score [1] | z-score [2] | z-score [3] | z-score [4] | z-score [5] | composite z-score [6] | composite z-score [7] | composite z-score [8] | composite z-score [9] | composite z-score [10]
1 | CCOC(=O)NN=C1C[C@@H](O)[C@@H](O)[C@@H]2[C@@H]3C(=O)N(Cc4ccccc4)C(=O)[C@@H]3CC[C@H]12 | -0.0307 | -0.239 (inactive) | -0.704 (inactive) | -0.837 (inactive) | -0.175 (inactive) | 1.09 | -0.214 | 0.0722 | 1.36 | -0.171
2 | CCOC(=O)[C@H](CC(C)C)NC(=O)CCC1CC(OC(=O)NCc2cccc3ccccc23)CC2(CCCC(COC(=O)NCC3CCCCC3)O2)O1 (stereo not given in full) | -0.0639 | -4.12 (inactive) | -0.306 (inactive) | 0.0178 (inactive) | 1.6 (inactive) | 0.405 | -0.0962 | -0.192 | 0.528 | 1.06
3 | CCCCC#C[C@@H]1C=C[C@H](Oc2cc(OC)c(OC)c(OC)c2)[C@@H](COC(=O)OCC)O1 | -0.282 | -0.721 (inactive) | -0.264 (inactive) | 2 (inactive) | -0.684 (inactive) | -0.523 | -0.173 | -0.0251 | -0.361 | 0.375
4 | O=C1C[C@@H](O)[C@@H](O)[C@@H]2[C@@H]3C(=O)N(C[C@@H]4CCCO4)C(=O)[C@@H]3CC[C@H]12 | 0.288 | 0.114 (inactive) | 0.54 (inactive) | 0.517 (inactive) | -0.105 (inactive) | 0.168 | -0.128 | 0.34 | 0.068 | 0.46
5 | C[C@@H](c1ccccc1)N1C(=O)[C@H]2[C@H]3[C@H](O)[C@H](O)CC(=NO[C@@H]4O[C@H](CO)[C@@H](O)[C@H](O)[C@H]4O)[C@@H]3CC[C@H]2C1=O | 0.0794 | 0.401 (inactive) | -0.783 (inactive) | -0.566 (inactive) | 0.331 (inactive) | 0.238 | -0.0626 | 1.1 | 0.907 | 0.116
6 | CC(=O)OC[C@H]1O[C@H](CC=NO[C@H](C)c2cn([C@H](CO)Cc3ccccc3)nn2)C=C[C@@H]1OC(C)=O | 0.315 | 0.089 (inactive) | -0.738 (inactive) | 0.839 (inactive) | 0.731 (inactive) | 1.35 | -0.218 | 0.56 | 0.579 | 0.805
7 | CO[C@@H]1C=CCC(=O)N[C@@H](C)C(=O)OC[C@@H](OC)[C@H](C)CCCC(=O)OC[C@H]1C | 0.122 | -0.468 (inactive) | -0.499 (inactive) | -0.808 (inactive) | 0.0561 (inactive) | 0.253 | -0.101 | 3.16 | 2.84 | 1.71
8 | C#CCCCON=C1C[C@@H](O)[C@@H](O)[C@@H]2[C@@H]3C(=O)N(c4ccc(F)cc4F)C(=O)[C@@H]3CC[C@H]12 | 0.166 | -1.71 (inactive) | -0.203 (inactive) | -0.475 (inactive) | 0.278 (inactive) | -0.222 | -0.183 | 0.696 | 1.31 | 0.782
9 | COc1ccc(C#C[C@@H]2C=C[C@H](OC(C)=O)[C@@H](COC(C)=O)O2)cc1 | 0.392 | -3.46 (inactive) | 0.132 (inactive) | 0.291 (inactive) | 1.08 (inactive) | 0.271 | 0.0442 | 0.244 | 0.267 | 0.882
10 | CON=C1[C@H]2CCn3c(=O)n(-c4ccccc4)c(=O)n3[C@H]2[C@H](O)[C@@H]2O[C@H]12 | 0.0275 | 0.653 (inactive) | -0.633 (inactive) | 1.55 (inactive) | 0.236 (inactive) | 0.0011 | -0.268 | 0.144 | 0.606 | 0.435
11 | O=C1OCCC=C1C(O)CCc1ccccc1 (stereo not given) | 0.0626 | 0.104 (inactive) | 1.15 (inactive) | 0.196 (inactive) | 0.571 (inactive) | 0.992 | -0.0562 | -0.0693 | 0.0478 | 0.316
12 | CCOC(=O)NN=C1C[C@@H](O)[C@@H](O)[C@@H]2[C@@H]3C(=O)N(C(C)(C)C)C(=O)[C@@H]3CC[C@H]12 | 0.138 | -0.0395 (inactive) | 0.655 (inactive) | -0.295 (inactive) | 0.269 (inactive) | 0.344 | 0.0427 | 0.446 | 0.307 | 0.187
13 | C[C@H]1CC[C@H]2C(=O)OC(CO)CN2[C@@H]1c1ccc(Br)cc1 (stereo not given in full) | 0.0096 | 0.131 (inactive) | -1.21 (inactive) | -0.527 (inactive) | -1.43 (inactive) | -0.281 | -0.253 | 0.21 | 0.002 | 0.661
14 | CCN1C(=O)[C@H]2[C@H]3[C@H](O)[C@H](O)CC(=O)[C@H]3CC[C@H]2C1=O | 0.113 | 0.89 (inactive) | -0.212 (inactive) | -0.293 (inactive) | -0.733 (inactive) | -0.0154 | -0.225 | 1.06 | 0.386 | 0.593
15 | COC(=O)[C@H](C)NC(=O)CCC1CC(OC(=O)NCc2ccc3c(c2)OCO3)CC2(CCCC(COC(=O)NCC3CCCCC3)O2)O1 (stereo not given in full) | 0.283 | -0.643 (inactive) | -0.112 (inactive) | 0.104 (inactive) | 1.35 (inactive) | 0.543 | -0.0719 | 0.174 | 0.433 | 1.72
